Compounds with a hit are over-represented: about 19% of the library has one in this group of screens.
HT1080-NT tox: kills 2HG-producing HT-1080-NT fibrosarcoma cells | HT-1080-NT fibrosarcoma viability, CellTiter-Glo ATP luminescence, 48 h | Potency, µM (titrated, usually from 46.1 µM), for the others: top-dose activity, negative = less viability, actives largely listed as cytotoxic | 1.6% of 360,000 active;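 further: NT is the 2HG producing partner of a matched IDH1 knockdown line; 0% = DMSO-treated cells and -100% = media-only wells without cells; nearly all actives have a fitted effect of over 55% in size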
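Read-out is CellTiter-Glo luminescence after 10 minutes at room temperature, following 48 hours' compound treatment of HT-1080-NT cells (750 cells/well, RPMI, 5% FBS, 37 degrees C).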
KB-3-1 tox: kills parental KB-3-1 adenocarcinoma cells. 1.4% of 400,000 active. Potency, µM (highest dose often 46.1 µM), actives largely listed as cytotoxic. KB-3-1 viability, CellTiter-Glo ATP luminescence, 72 h; further: nearly all actives have a fitted effect of over 60% in size
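KB-3-1 parental drug-naive adenocarcinoma cells in DMEM/10% FBS, incubated 72 h at 37 C with pin-transferred compounds across a concentration series. Viability by CellTiter-Glo luminescence; concentration-response curves fitted after normalization.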
KB-V1 MDR tox: KB-V1 MDR subline cytotoxicity | 3.4% of 400,000 active | AID 1347076 | KB-V1 MDR cells viability, CellTiter-Glo, 72 h | Potency, µM (doses to about 46.1 µM), hits mostly cytotoxic; further: nearly all actives have a fitted effect of over 60% in size
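Cytotoxicity via CellTiter-Glo luminescence after 72 h compound exposure at 37 degrees C. Cells: drug-selected KB-V1 line, DMEM phenol-red free plus 10% FBS. Compounds tested at multiple concentrations; normalized data fitted to concentration-effect curves.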
TDP1 cell CPT: growth inhibition of DT40 Tdp1-/-;hTDP1 cells with camptothecin (screen for TDP1 inhibitors). chicken DT40 Tdp1-/-;hTDP1 cells + 20 nM CPT, ATP luminescence, 48 h. Potency, µM (titrated, usually from 46.2 µM), for inactives: at the top dose activity change, negative = growth inhibition, most hits filed as inhibitors. 12% of 420,000 active; further: nearly all actives have a fitted effect of over 55% in size
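Chicken DT40 Tdp1-/- cells complemented with human TDP1, 400 cells/well, exposed to compounds plus 20 nM camptothecin for at least 48 h at 37 C; viability read as ATP content by CellTiter-Glo luminescence.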
HT1080 IDH1KD tx: HT-1080 IDH1 knockdown cell toxicity (counter line). HT-1080 IDH1 knockdown viability, ATP luminescence, 48 h. Potency, µM (series often up to 46.1 µM), without a hit: at the highest dose activity, negative = toxicity, most hits filed as cytotoxic. 2% of 360,000 active. AID 686971;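 further: 0% = DMSO wells and -100% = cell-free medium wells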
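Using the IDH1-knockdown HT-1080 line run in the same batch and compound series as the NT line, viability after 48 h at 37 °C was determined by CellTiter-Glo luminescence and expressed as % activity.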
TDP1 cell noCPT: qHTS for Inhibitors of human tyrosyl-DNA phosphodiesterase 1 (TDP1): qHTS in cells in absence of CPT; DT40 Tdp1-/- hTDP1 cells, no CPT, ATP luminescence, 48 h; 15% of 420,000 active; Potency, µM (titrated, usually from 46.2 µM), for the others: top-dose activity change, negative = growth inhibition, usual class: inhibitors; AID 686978, 2013; further: nearly all actives have a fitted effect of over 55% in size
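Growth kinetics read by CellTiter-Glo luminescence after ≥48 hr at 37 °C. Cells: DT40 Tdp1-/- stably carrying human TDP1, 400 per well, compound exposure in the absence of CPT (DMSO vehicle).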
* marks the source's active call; other numbers are inactive results; i = inactive; ? = inconclusive; / = not tested or not shown. The call rests on the fitted dose curve; in most records, active means well fitted curve in the direction sought with a large enough effect; inconclusive means small, poorly fitted or top-dose-only effect, or another doubt; inactive means no such curve, though single readings can be large; an effect the other way counts as inactive or inconclusive. Unless noted, on the % scale 0 is the no-effect control and ±100 the full control effect; potency means the concentration at half of the fitted maximal effect.

SMILES	HT1080-NT tox	KB-3-1 tox	KB-V1 MDR tox	TDP1 cell CPT	HT1080 IDH1KD tx	TDP1 cell noCPT
CC1(C)Cc2c(cnn2-c2ccc(F)cc2)C(NC(=O)C2=NNC(=O)CC2)C1 (stereo not drawn)	27%	i	i	15µM*	3%	?
O=C(CCS(=O)(=O)c1nc(-c2ccc3c(c2)OCO3)cc(C(F)(F)F)n1)Nc1ccc(F)c(Cl)c1	/	/	/	2.6µM*	/	5.8µM*
CCOC(=O)c1c(S(=O)(=O)N2CCC(C(=O)NCc3cccc(C)c3)CC2)c(C)n(C)c1C	/	i	i	0%	/	-14%
COc1cccc(/C=C(/C#N)c2ccc(F)cc2)c1OCc1cccc(C(=O)O)c1	3%	i	i	6%	12%	7%
COc1ccc(OCCN2CCC(C(=O)NC(c3ccc(F)cc3)c3ccc4ccccc4n3)CC2)cc1 (stereo not drawn)	?	?	i	29µM*	?	18µM*
COc1cc(C(=O)NC2CC(C)(C)Cc3c2cnn3-c2ccccc2)cc(OC)c1OC (stereo not drawn)	-1%	i	i	-28%	6%	?
CCOCCc1c(O)nc(SCC)[nH]c1=O	11%	i	i	4%	11%	16%
CCOC(=O)C(=Cc1ccc(-n2ccnc2)cc1)C(=O)OCC	10µM*	21µM*	?	23µM*	5.8µM*	21µM*
COC(=O)c1ccc(Cn2nnc3c(=O)[nH]c(C4CCCN(S(=O)(=O)c5ccc(C)cc5)C4)nc32)cc1 (stereo not drawn)	-2%	i	i	-20%	6%	?
CCc1ccc2c(c1)/C(=C/C(=O)c1cccs1)C(=O)N2	?	?	?	3.3µM*	?	5.2µM*
CC(C)Nc1nc(Cl)nc(N(C#N)CN2C(=O)c3ccccc3S2(=O)=O)n1	2%	i	i	26µM*	-5%	18µM*
CO[C@H]1C=CO[C@@]2(C)Oc3c(C)c(O)c4c(O)c(cc(O)c4c3C2=O)NC(=O)/C(C)=C\C=C/[C@H](C)[C@H](O)[C@@H](C)[C@@H](O)[C@@H](C)[C@H](OC(C)=O)[C@@H]1C	/	/	/	-4%	/	-12%
CCCc1cc(NCCCN(C)C)n2c(nc3ccccc32)c1C#N	-2%	i	i	-5%	6%	?
COc1cccc(CNC(=O)CCCSc2ccccc2)c1	6%	i	i	1%	5%	-3%
O=C(c1ccc2c(c1)OCO2)c1cn(Cc2ccc(F)cc2)c2ccccc2c1=O	/	i	i	?	/	?
O=C(CCn1c(=O)c2cccn2c2cccnc21)N1CCN(c2ccccc2F)CC1	/	/	/	?	/	23µM*
Cc1cccc(NC(=O)C2CCN(c3nnc(C)c4c(C)n(-c5ccccc5)nc34)CC2)c1C	/	/	/	-16%	/	14%
COc1ccc(S(=O)(=O)N2CCC(C(=O)N3CCN(c4ccccc4OC)CC3)CC2)cc1	0%	i	i	?	1%	?
O=C(CSc1nnc(-c2cccnc2)n1CCN1CCCCC1)Nc1cccc(Cl)c1	8%	i	i	11%	0%	?
CC1(C)C(=O)C2(CCCCC2)C(=O)OC1c1cccn1-c1ccc([N+](=O)[O-])cc1 (stereo not drawn)	18%	i	i	?	14%	?
Cc1ccc(S(=O)(=O)N(CCC(=O)NCC(c2ccccc2)N(C)C)c2ccccc2)cc1 (stereo not drawn)	-10%	i	10µM*	?	13%	-22%
CN1CCN(c2ccc(Cl)cc2NC(=O)C2COc3ccccc3O2)CC1 (stereo not drawn)	15µM*	?	i	?	?	29µM*
Cc1cc(Br)cn2c(Cc3ccsc3)c(C3CCCCC3)nc12	-20%	i	i	?	-9%	?

Screening results: PubChem BioAssay, National Center for Advancing Translational Sciences (NCATS)
